Inconclusive results are not listed. Activity calls are given as the source filed them. The calls were made as follows, unless noted: active = hit-call score of the fitted dose curve at least 0.9, where 1 is the maximum; inactive = score below 0.9.
Legend:
[1] = ATG_TCF_b_cat_CIS: Attagene CIS-FACTORIAL HepG2 Assay for human T-Cell-Factor with beta-catenin (TCF/b-cat) (AID 2282965); details: HepG2 TCF/beta-catenin cis-reporter transcription, actives raise or lower the signal
Method in brief: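 HepG2 cells transiently transfected with multiple cis-promoter-regulated reporter transcription units, so endogenous transcription factor activity is measured. Reporter mRNA read 24 hours after dosing by RT-PCR, fluorescent labelling and capillary electrophoresis; bidirectional fitting against DMSO.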

[2] = ATG_TAL_CIS: Attagene CIS-FACTORIAL HepG2 Assay for human TAL Basal Promoter (AID 2282966); details: HepG2 Attagene cis-factorial TAL promoter reporter; actives raise or lower the signal;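 also: background control endpoint measuring basal TAL promoter reporter mRNA not a specific factor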
Method in brief: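 After 24 hours of chemical exposure, transfected HepG2 cells yielded RNA that was converted to 6-FAM-labelled, HpaI-digested reporter fragments for capillary electrophoresis. Values derive from bidirectional fitting against DMSO controls.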

[3] = ATG_TGFb_CIS: Attagene CIS-FACTORIAL HepG2 Assay for human Transforming Growth Factor (TGF) (AID 2282967); details: HepG2 Attagene CIS TGFb reporter, mRNA transcription; actives raise or lower the signal
Method in brief: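 Bidirectional fitting relative to DMSO gave the endpoint. Underlying data: reporter mRNA from HepG2 cells carrying transiently transfected cis-regulated reporter constructs, harvested 24 h after dosing and analyzed by RT-PCR and capillary electrophoresis.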

[4] = target: Nuclear receptor subfamily 1 group I member 3 (Homo sapiens) (UniProt Q14994); experiment: ATG_CAR_TRANS: Attagene TRANS-FACTORIAL HepG2 Assay for human Constitutive Androstane Receptor (CAR) (AID 2282969; active = hit-call score of the fitted dose curve at least 0.9, where 1 is the maximum;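 also: activators raise reporter mRNA above DMSO so AC50 marks induction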); details: HepG2 Attagene TRANS-FACTORIAL CAR reporter
Method in brief: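 Steps: transient transfection of HepG2 with multiple GAL4-UAS reporter units; 24 h compound incubation; RNA isolation, RT-PCR, 6-FAM primer extension, HpaI digest; capillary electrophoresis. Gain-of-signal relative to DMSO negative control.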

[5] = target: X-box-binding protein 1 (Homo sapiens) (UniProt P17861); experiment: ATG_Xbp1_CIS: Attagene CIS-FACTORIAL HepG2 Assay for human X-box Binding Protein 1 (XBP1) (AID 2282972); details: HepG2 XBP1 cis-element reporter, Attagene multiplex; actives raise or lower the signal
Method in brief: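 Reporter transcripts were quantified by RT-PCR with fluorescent primer extension and capillary electrophoresis after 24 h chemical exposure. Cells: transiently transfected HepG2 carrying cis-regulated reporter constructs; data fitted bidirectionally relative to DMSO.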

[6] = ATG_M_19_TRANS: Attagene TRANS-FACTORIAL HepG2 Assay for M19 Transcription Factor (Internal Marker) (AID 2282974; active = hit-call score of the fitted dose curve at least 0.9, where 1 is the maximum); details: HepG2 Attagene TRANS-FACTORIAL M19 internal marker reporter
Method in brief: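 Background-control readout: after 24 h chemical exposure of transfected HepG2 carrying GAL4-driven reporter units, RNA was reverse-transcribed, amplified, fluorescently labeled and sized by capillary electrophoresis; gain-of-signal fit against DMSO.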

[7] = ATG_GAL4_TRANS: Attagene TRANS-FACTORIAL HepG2 Assay for GAL4 (Internal Marker) (AID 2282976; active = hit-call score of the fitted dose curve at least 0.9, where 1 is the maximum); details: HepG2 Attagene TRANS GAL4 internal marker reporter
Method in brief: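 First, HepG2 cells were transfected with reporter units under GAL4-UAS control. Next, they were treated with chemical for 24 h. Finally, RNA was reverse-transcribed, PCR-amplified, FAM-labelled and resolved by capillary electrophoresis, with induction scored against DMSO.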

[8] = target: Estrogen receptor (Homo sapiens) (UniProt P03372); experiment: ATG_ERa_TRANS: Attagene TRANS-FACTORIAL HepG2 Assay for human Estrogen Receptor alpha (ERa) (AID 2282970; active = hit-call score of the fitted dose curve at least 0.9, where 1 is the maximum); details: HepG2 Attagene TRANS ERa GAL4 reporter, mRNA
Method in brief: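 Liver-derived HepG2 cells expressing chimeric nuclear receptor-Gal4 proteins from transient transfection were exposed for 24 hours. Gain of reporter mRNA signal versus DMSO, read by capillary electrophoresis of FAM-labelled PCR products, was recorded.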

[9] = target: Steroid hormone receptor ERR1 (Homo sapiens) (UniProt P11474); experiment: ATG_ERRa_TRANS: Attagene TRANS-FACTORIAL HepG2 Assay for human Estrogen-Related Receptor alpha (ERRa) (AID 2282971; active = hit-call score of the fitted dose curve at least 0.9, where 1 is the maximum); details: HepG2 Attagene TRANS reporter, ERRa transactivation
Method in brief: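 Reporter transcript induction was quantified by RT-PCR and capillary electrophoresis of FAM-labelled, HpaI-cut products after 24 h treatment of HepG2 cells carrying transiently transfected GAL4-UAS reporter units and an exogenous ERRa-Gal4 fusion; activity scored as increase over DMSO.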

Measured: outcome

X-box-binding protein 1 (Homo sapiens), sequence (P17861 whole entry, looked up): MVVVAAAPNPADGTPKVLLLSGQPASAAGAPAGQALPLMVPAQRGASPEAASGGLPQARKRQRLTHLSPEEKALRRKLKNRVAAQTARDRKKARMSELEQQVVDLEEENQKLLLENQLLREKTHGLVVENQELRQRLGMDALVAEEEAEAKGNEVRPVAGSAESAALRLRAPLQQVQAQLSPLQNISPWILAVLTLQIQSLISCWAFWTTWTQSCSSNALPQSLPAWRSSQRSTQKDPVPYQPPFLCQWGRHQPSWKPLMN
Nuclear receptor subfamily 1 group I member 3 (Homo sapiens), sequence (Q14994 whole entry, looked up, the tested form may be a part): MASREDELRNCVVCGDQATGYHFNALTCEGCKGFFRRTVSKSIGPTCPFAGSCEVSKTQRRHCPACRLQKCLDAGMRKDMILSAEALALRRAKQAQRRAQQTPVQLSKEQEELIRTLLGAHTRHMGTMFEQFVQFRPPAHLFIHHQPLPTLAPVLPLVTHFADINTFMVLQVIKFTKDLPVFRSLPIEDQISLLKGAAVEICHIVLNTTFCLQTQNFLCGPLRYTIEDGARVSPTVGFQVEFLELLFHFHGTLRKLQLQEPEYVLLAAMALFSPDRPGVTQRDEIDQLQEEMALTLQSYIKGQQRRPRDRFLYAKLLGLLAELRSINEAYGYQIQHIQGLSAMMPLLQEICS
Steroid hormone receptor ERR1 (Homo sapiens), sequence (P11474 whole entry, looked up, the tested form may be a part): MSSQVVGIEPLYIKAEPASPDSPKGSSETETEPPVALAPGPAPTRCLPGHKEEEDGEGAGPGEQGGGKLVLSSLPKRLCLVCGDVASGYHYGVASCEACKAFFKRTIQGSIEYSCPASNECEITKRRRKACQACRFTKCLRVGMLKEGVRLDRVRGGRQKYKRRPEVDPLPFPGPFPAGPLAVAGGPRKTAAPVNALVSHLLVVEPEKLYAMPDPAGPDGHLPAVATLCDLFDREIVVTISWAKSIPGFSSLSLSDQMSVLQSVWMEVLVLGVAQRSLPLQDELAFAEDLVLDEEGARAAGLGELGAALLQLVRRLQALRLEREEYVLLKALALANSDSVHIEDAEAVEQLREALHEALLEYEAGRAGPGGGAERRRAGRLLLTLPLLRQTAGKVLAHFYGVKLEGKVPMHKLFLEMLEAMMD
Estrogen receptor (Homo sapiens), sequence (P03372 whole entry, looked up, the tested form may be a part): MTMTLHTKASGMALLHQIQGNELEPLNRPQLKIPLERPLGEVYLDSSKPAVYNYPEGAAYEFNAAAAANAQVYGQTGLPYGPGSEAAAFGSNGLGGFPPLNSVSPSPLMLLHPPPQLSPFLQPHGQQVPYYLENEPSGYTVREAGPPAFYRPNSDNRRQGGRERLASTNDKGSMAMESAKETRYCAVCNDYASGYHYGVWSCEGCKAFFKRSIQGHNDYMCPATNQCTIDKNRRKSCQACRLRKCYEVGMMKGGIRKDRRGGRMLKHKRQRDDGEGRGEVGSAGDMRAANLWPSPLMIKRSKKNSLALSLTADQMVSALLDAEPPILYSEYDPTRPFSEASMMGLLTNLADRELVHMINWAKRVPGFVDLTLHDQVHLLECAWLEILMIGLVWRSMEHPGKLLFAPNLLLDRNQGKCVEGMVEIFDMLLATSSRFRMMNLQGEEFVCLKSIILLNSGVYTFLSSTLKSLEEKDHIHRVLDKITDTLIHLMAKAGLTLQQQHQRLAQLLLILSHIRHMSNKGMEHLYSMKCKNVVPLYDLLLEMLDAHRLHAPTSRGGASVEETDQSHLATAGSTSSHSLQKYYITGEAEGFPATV

Cc1cnccn1
not listed: [8] | [9]
inactive: all other assays above

O=C1C=CC(=O)N1c1ccccc1
not listed: [4]
inactive: all other assays above

O=C=NCc1cccc(CN=C=O)c1
not listed: [6] | [8] | [9]
inactive: all other assays above

N#Cc1ccccc1O
inactive: [1] | [2] | [3] | [4] | [5]

— PubChem BioAssay (EPA / NIEHS)
